Bioassay records from PubChem.
Sampled rows, rich in hits. Any-hit rate of the full collection: about 3.1%.
PAX8 inh HTS: PAX8 transcriptional activity inhibition | RMG-I TPO-luciferase reporter, SteadyGlo, 24 h | inhibition, % at 12.6 µM | actives 1.2% (n = 360,000) | AID 652154;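 active means mean replicate inhibition at least 60% with every replicate also reaching 60%; inconclusive means only one of the two criteria is met; inactive means mean below 60% and not all replicates reaching 60%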;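 further: luciferase light reporting Pax8 driven TPO promoter activity; plate controls were median of neutral control wells for no effect and mitoxantrone controls for full effect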
LGR2 inh: inhibitors of bursicon-induced Drosophila LGR2 receptor cAMP signaling; HEK293 LGR2, CRE-luciferase, bursicon-stimulated, 4 h; actives 0.35% (n = 380,000); AID 720647; inhibition, % at 9.99 µM;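 active means drop in luminescence signal, shown as inhibition above about 50% in the replicate tests, limit read from the data, passing the limit was not always enough; inconclusive means probably only some replicates passing the limit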;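 further: agonist challenge used bursicon conditioned medium at about half maximal strength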
TWEAK-Fn14 inh: blocks TWEAK-Fn14 interaction in a reporter cell assay; inhibition, % at 10 µM; actives 2% (n = 360,000); AID 1159606; TWEAK-stimulated Fn14 reporter cells, luciferase luminescence, 8 h; in the data active means inhibition above about 50%
LMP1 NFkB inh: inhibitors of Epstein-Barr LMP1-induced NF-kappaB reporter | LMP1-induced NF-kappaB luciferase reporter cells, luminescence | inhibition, % at 12.5 µM | actives 0.69% (n = 350,000); in the data active means inhibition above about 41%; inconclusive means no clear call, values can overlap the other calls;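 further: 0% = neutral control wells and 100% = reference inhibitor control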
TROY NFkB inh: inhibitors of TROY-dependent NF-kB signaling; Q293 LMP1-TROYcd NF-kB luciferase reporter, 4 h; inhibition, % at 10 µM; actives 0.98% (n = 360,000); AID 1347056;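 active means compounds whose plate-normalised and pattern-corrected inhibition of the luciferase reporter signal at the single screening dose is 50% or more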
EWS-Fli inh: EWS/Fli transcriptional activity inhibition | A673 NR0B1-luciferase reporter, viability-normalised | inhibition, % at 12.6 µM | actives 0.67% (n = 350,000) | AID 651661;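 active means mean inhibition of at least 50% after viability correction, with every replicate also passing that limit; inconclusive means mean reaches 50% but only one of two replicates passes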;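 further: firefly luciferase signal divided by Alamar Blue viability fluorescence both relative to DMSO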
The depositor's hits bear a star; u = inconclusive; x = not tested or not shown.

SMILES | PAX8 inh HTS | LGR2 inh | TWEAK-Fn14 inh | LMP1 NFkB inh | TROY NFkB inh | EWS-Fli inh
C[C@@H]1CN([C@@H](C)CO)C(=O)c2cc(NC(=O)Nc3cccc4ccccc34)ccc2O[C@@H](C)CCCCO[C@@H]1CN(C)Cc1ccc(C(F)(F)F)cc1 | 10 | 5 | x | x | x | 8
C=CC[C@@H](CC(=O)N(CCO)Cc1ccccc1)C(=O)N[C@@H](COC(=O)[C@H](CC=C)CC(=O)OC(C)(C)C)Cc1c[nH]c2ccccc12 | 51 | x | 23 | -2 | 25 | -2
COc1cc(OC)c(NC(=O)c2cc3ccccc3cc2O)cc1Cl | 17 | 23 | 94* | -36 | 57* | -5
Cc1cc(N2CCOCC2)n2ncc(-c3ccccc3)c2n1 | x | x | 86* | 4 | 75* | x
C[C@H]1CN([C@@H](C)CO)S(=O)(=O)c2ccc(C#Cc3ccccc3F)cc2O[C@H]1CN(C)C(=O)c1ccc2c(c1)OCO2 | 90* | 10 | x | x | x | 22
CC=Cc1ccc2n(c1=O)C[C@H]1[C@H](CO)[C@@H](C(=O)Nc3ccc(-c4ccccc4)cc3)N(C(C)=O)[C@@H]21 (mixture of isomers) | -4 | -8 | x | x | x | -8
COc1ccc2c(=O)c(-c3nc(C)cs3)coc2c1 | x | x | 79* | 15 | 23 | x
O=C(C[C@@H]1C[C@H]2c3cc(NC(=O)Nc4ccc(C(F)(F)F)cc4)ccc3O[C@H]2[C@H](CO)O1)NCc1cc(F)ccc1F | u | 18 | x | x | x | 4
C/C=C/c1ccc2c(c1)O[C@H](CN(C)Cc1ccccn1)[C@H](C)CN([C@H](C)CO)S2(=O)=O | 2 | -4 | x | x | x | 14
CCOc1cccc2sc(N(CCN(C)C)C(=O)CCS(=O)(=O)c3ccccc3)nc12 | 14 | 3 | -11 | 2 | 24 | x
Cc1ccc(S(=O)(=O)Nc2ccc3c(c2)C(=O)N([C@@H](C)CO)C[C@H](C)[C@@H](CN(C)Cc2ccc(Cl)c(Cl)c2)OCCCC[C@@H](C)O3)cc1 | 103* | 0 | x | x | x | 12
C[C@@H]1CN([C@@H](C)CO)C(=O)c2cc(NC(=O)Nc3ccc4c(c3)OCO4)ccc2O[C@@H]1CN(C)C(=O)Nc1ccc(C(F)(F)F)cc1 | 77* | 13 | x | x | x | 2
CN1C(=O)c2cc(NS(=O)(=O)c3cccc(F)c3)ccc2OC[C@H]2O[C@H](CC(=O)N3CCc4ccccc4C3)CC[C@H]21 | -4 | 12 | x | x | x | 4
COc1cccc(-c2csc3ncnc(Sc4nnnn4C)c23)c1 | 99* | 46 | 75* | 75* | 38 | 19
COc1ccccc1C(=O)N1C[C@@H]2[C@H](c3ccccc31)[C@@H](CO)N2C(=O)C1CCCCC1 | 32 | 0 | x | x | x | 4
C[C@@H]1CN([C@H](C)CO)C(=O)c2ccccc2-c2ccccc2CO[C@@H]1CN(C)S(C)(=O)=O | -26 | 12 | x | x | x | -21
O=C1N=C(N2CCN(c3cccc4ccccc34)CC2)S/C1=C/c1cccs1 | x | x | -8 | 78* | -7 | x
C=CCn1c(C)cc(C(=O)CSc2nc3ccccc3[nH]2)c1C | x | 60* | 80* | 24 | 25 | x
COc1ccc2c3c([nH]c2c1)[C@@H](CO)N(Cc1ccncc1)CC31CCN(C(=O)CN(C)C)CC1 | 11 | 2 | x | x | x | -4
COCC(=O)N1CCC2(CC1)CN(C(=O)CN1CCOCC1)[C@@H](CO)c1c2c2ccc(OC)cc2n1C | x | 29 | x | x | x | 4
CNC[C@@H]1Oc2ccc(NS(=O)(=O)c3c(C)noc3C)cc2C(=O)N([C@H](C)CO)C[C@H]1C | 5 | 12 | x | x | x | -8
C[C@H]1CCCCO[C@@H](CN(C)C(=O)Nc2ccccc2)[C@@H](C)CN([C@@H](C)CO)C(=O)c2cc(NC(=O)NC3CCCCC3)ccc2O1 | 24 | 63* | x | x | x | -5
O=[N+]([O-])c1ccc2nc(NN=Cc3ccc(O)cc3)sc2c1 | 2 | 105* | 69* | -9 | 66* | -2
COC(=O)N1C(=O)[C@@](c2ccccc2)(C2CCCC2)N1C(=O)OC | x | x | 71* | 0 | 42 | x
CN1C=C/C(=C\c2cc[n+](C)c3ccccc23)c2ccccc21 | 97* | 28 | 28 | 35 | 1 | 74*
SMILES | PAX8 inh HTS | LGR2 inh | TWEAK-Fn14 inh | LMP1 NFkB inh | TROY NFkB inh | EWS-Fli inh
O=C(Nc1nnc(C2CC2)s1)c1ccc(Cl)c(S(=O)(=O)N2CCc3ccccc3C2)c1 | -12 | -8 | 50 | 5 | 56* | 1
O=C(Nc1ccccc1-c1ccccc1NC(=O)c1ccco1)c1ccco1 | x | x | 66* | -2 | x | x
CC(=O)c1cccc(NC(=O)c2cccc3c(-c4cccnc4)coc23)c1 | -5 | 27 | 58* | x | 34 | 17
CN(C)Cc1cn(CC[C@H]2CC[C@@H](NC(=O)Nc3ccc4c(c3)OCO4)[C@H](CO)O2)nn1 | 0 | -20 | x | x | x | -8
COC(=O)c1ccc(Oc2nc(Nc3ccccc3)nc(N(C)C)n2)cc1 | x | x | 14 | 10 | -2 | x
CC(=O)c1sc(NC(=O)CCS(=O)(=O)c2ccc(C)cc2)nc1C | 85* | 14 | 3 | 4 | -15 | 5
COc1ccc(NC(=O)c2cc(-c3cccc(OC)c3)on2)cc1 | -43 | 1 | -6 | -3 | -11 | -8
CC1(Cc2ccc(Cl)cc2)C(=O)Nc2ccc(-c3ccc(F)c(Cl)c3)cc21 (stereo unspecified) | 18 | 12 | 3 | x | -1 | 2
C[C@@H]1CN([C@@H](C)CO)C(=O)c2cc(NS(=O)(=O)c3ccc(Cl)cc3)ccc2O[C@@H](C)CCCCO[C@H]1CN(C)Cc1ccc(C(=O)O)cc1 | 8 | 6 | x | x | x | -11
CN(C)C(=O)/C(C#N)=C\c1cc(Br)c(Sc2ccc(Cl)cc2)o1 | x | x | 88* | 18 | 31 | x
C[C@@H]1CN([C@@H](C)CO)C(=O)Cc2cc(NC(=O)Nc3ccc(F)cc3)ccc2O[C@@H]1CN(C)Cc1ccc(Cl)c(Cl)c1 | 81* | 4 | 60* | -16 | 21 | 15
CC(C)CCCCCCCCCCCCC(=O)NCC(=O)NC1C(C)OC(Nc2ncnc3nc[nH]c23)C(O)C1O (stereo unspecified) | 106* | x | 97* | 92* | 77* | 23
O=C(C1CCC1)N1CC[C@@H]2[C@H]1c1cc(-c3cccc(F)c3)ccc1N[C@@H]2CO | 9 | -14 | x | x | x | -1
Cc1ccc(-c2c(C)sc(NC(=O)C3C4CCC(O4)C3C(=O)O)c2C(=O)OC(C)C)cc1 (stereo unspecified) | x | 7 | -7 | -1 | -5 | x
C[C@@H]1CN([C@H](C)CO)S(=O)(=O)c2ccc(C#Cc3ccncc3)cc2O[C@@H]1CN(C)S(=O)(=O)c1ccccc1 | x | 2 | x | x | x | 14
CCNC(=O)C[C@@H]1CC[C@H](NS(=O)(=O)c2ccc(C)cc2)[C@H](CO)O1 | -18 | 16 | x | x | x | 5
CSc1ccccc1OCc1cc(C(=O)N2CCCC(C)C2)no1 (stereo unspecified) | -232 | -58 | -10 | -30 | -63 | -77
C/C(=N\NC(=O)c1nn(C)cc1Br)c1ccc(NC(=O)c2ccncc2)cc1 | 87* | -7 | -11 | 0 | -37 | -15
O=C(Nc1ccc(F)cc1)N1CCCCN2[C@H](CO)[C@@H](c3ccc(C#Cc4ccccc4)cc3)[C@@H]2C1 | 24 | 1 | x | x | x | 7
